Compound activity as filed in PubChem.
hERG WT inh – blocks the wildtype human KCNH2 potassium channel; Q12809; hit rate 0.37% among 340,000; activity change, % at 1.84 µM; U2OS, BacMam KCNH2, thallium flux FluxOr; hits give low values;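 active means maximum activity change below -70%; inconclusive means maximum activity change between -70% and -50%; inactive means maximum activity change above -50%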
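U2OS cells transduced with wild-type KCNH2 virus are loaded with FluxOr dye for 45 min, and thallium flux is measured in kinetic reads before and after stimulation buffer. Rate constants are normalized to DMSO controls.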
GCN5L2 inh – inhibitors of human GCN5L2 histone acetyltransferase. Q92830. GCN5L2 HAT assay, ThioGlo1 CoA-SH fluorescence. Potency, µM (top dose mostly 58.9 µM), for inactives: at the top dose activity change, negative = inhibition, usual class: inhibitors. hit rate 0.21% among 390,000; further: potency means the concentration at half of the fitted maximal effect
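Preincubate 20nM GCN5L2 with compound 15 min, RT → add 50uM ThioGlo1 + 75uM H3(1-25) + 70uM acetyl-CoA → read fluorescence 0 and 20 min. Primary qHTS; fluorescent artifacts likely.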
Pin1 inh – human Pin1 inhibition; hit rate 0.009% among 390,000; Potency, µM (top dose mostly 115 µM), without a hit: top-dose activity, negative = inhibition, actives largely listed as inhibitors; Pin1 FP peptide displacement, HiFluor488, 10 min; Q13526; AID 504891; active means well fitted inhibition curve with a large enough effect in the polarisation, with a control signal flat, not every such curve was filed as active; inconclusive means small, poorly fitted or top-dose-only effect, or effect the other way, or a change in a side signal; inactive means no such curve, though single readings can be large or run the other way; the % refers to the polarisation; further: potency means the concentration at half of the fitted maximal effect
KCNH2 3.1 inh – blocks the human KCNH2 3.1 channel isoform. AID 720553. activity change, % (tested at about 1.8 µM). U2OS KCNH2 3.1, thallium flux FluxOr; hits give low values. hit rate 0.95% among 340,000;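 active means maximum activity change below -70%; inconclusive means maximum activity change from -70% to -50%; inactive means maximum activity change above -50%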;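 further: thallium influx rate constant from kinetic fluorescence after stimulation buffer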
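Measured as rate of thallium-driven FluxOr signal in transduced U2OS cells carrying the 3.1 channel, read kinetically for 2 min upon stimulation; values are rate constants scaled to DMSO control wells.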
Tb PGK inh – T. brucei PGK inhibition | P07378 | PGK/GAPDH coupled, Kinase-Glo luminescence, 60 min | Potency, µM (titrated, usually from 57.5 µM), without a hit: at the highest dose activity change, negative = inhibition, actives largely listed as inhibitors | hit rate 0.043% among 380,000; further: potency means the concentration at half of the fitted maximal effect; nearly all actives have a fitted effect of over 60% in size
Target sequence (P07378 whole entry, looked up): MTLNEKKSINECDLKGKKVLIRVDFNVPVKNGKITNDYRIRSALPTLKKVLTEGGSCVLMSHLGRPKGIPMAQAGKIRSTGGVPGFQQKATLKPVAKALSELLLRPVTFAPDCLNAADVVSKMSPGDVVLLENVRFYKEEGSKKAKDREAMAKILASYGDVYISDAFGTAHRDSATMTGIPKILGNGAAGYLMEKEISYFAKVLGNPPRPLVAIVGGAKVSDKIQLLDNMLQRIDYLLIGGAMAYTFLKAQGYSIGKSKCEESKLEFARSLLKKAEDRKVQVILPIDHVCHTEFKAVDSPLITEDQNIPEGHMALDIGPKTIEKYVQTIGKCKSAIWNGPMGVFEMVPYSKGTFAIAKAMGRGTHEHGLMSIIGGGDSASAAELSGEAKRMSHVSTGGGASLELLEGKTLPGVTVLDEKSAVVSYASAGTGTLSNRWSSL
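Recombinant glycosomal PGK reaction used 1,3-bisphosphoglycerate generated in-well by GAPDH (100nM final) in 100mM TEA pH 7.6, 5mM MgCl2, 0.01% Tween-20. After 60 minutes at room temperature, ATP was read by Kinase-Glo Plus luminescence end-point.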
RGS4 inh – human RGS4 inhibition | P49798 | Transcreener GDP fluorescence polarization, RGS4-accelerated GTP hydrolysis | Potency, µM (highest dose often 114 µM), for inactives: top-dose activity change, negative = inhibition, most hits filed as inhibitors | hit rate 0.039% among 390,000; further: potency means the concentration at half of the fitted maximal effect; nearly all actives have a fitted effect of over 75% in size
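MLSMR compounds (23 nl, pin-transferred) preincubated 10 min at room temperature with a 500nM (2x) first reagent, then RGS4 at 900nM (2x) plus Transcreener GDP mix added; fluorescence polarization (620/688 nm) read before and after 90 min at 30 °C.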
* marks the source's active call; other numbers are inactive results; i = inactive; u = inconclusive; x = not tested or not shown; ! = not confirmed by another sample; [ ] = remark or other dose. This is a sample that favours compounds with a hit; in the whole collection about 1.2% have one here. Unless noted, the call rests on the fitted dose curve; in most records, active means well fitted curve in the direction sought with a large enough effect; inconclusive means small, poorly fitted or top-dose-only effect, or another doubt; inactive means no such curve, though single readings can be large; an effect the other way counts as inactive or inconclusive. On the % scale 0 is the no-effect control and ±100 the full control effect.

SMILES	hERG WT inh	GCN5L2 inh	Pin1 inh	KCNH2 3.1 inh	Tb PGK inh	RGS4 inh
CC1CCc2sc3ncn4nc(C(=O)NCc5ccco5)nc4c3c2C1 (configuration not stated)	6	1%	6%	-77*	-5%	-25%
CCCN1CCC(N2CCN(c3cccc(C(F)(F)F)c3)CC2)CC1	-16	-4%	-1%	-97*	i	-19%
COc1ccc(/C=C2\CCn3c2nc2ccccc2c3=O)cc1OC	7	-1%	4%	6	-1%	36%
Cc1ccc(C(=O)N/C(=C/c2ccco2)C(=O)NCCCn2ccnc2)cc1	u	1%	1%	-93*	-9%	0%
CCc1cccc(-n2c(=O)c3cccnc3n2CC(=O)Nc2ccc(OC)c(Cl)c2)c1	x	17%	8%	x	i	-3%
CCC(=O)NCCn1ccc2ccccc21	-140*	1%	-10%	-5	i	12%
CCCCC[C@H](O)/C=C/[C@@H]1[C@@H](C/C=C\CCCC(=O)O)[C@@H](O)C[C@H]1O	26	-14%	1%	6	-7%	14%
O=C(c1cccs1)N1CCN(C(=O)c2cn(-c3ccccc3)nc2-c2ccccc2)CC1	-129*	1%	4%	-172*	-7%	-8%
CC(C)CC(=O)Nc1nnc(S(=O)(=O)N(CC(C)C)c2ccccc2)s1	x	-10%	-2%	x	6%	11%
O=C(Nc1c2c(nn1-c1ccc(F)cc1)CS(=O)(=O)C2)C1CCCC1	3	-6%	3%	-21	2%	23%
COc1ccc(CN2CCCC(C(=O)c3ccc(SC)cc3)C2)cc1Cn1cccn1 (configuration not stated)	-96*	-4%	6%	-82*	-3%	10%
N#Cc1nc(NCC2CC2)nc(Nc2ccccc2)n1	x	x	2%	x	x	x
CC(C)C[C@@H](CN(N=O)[C@@H](Cc1ccccc1)CN(C)N=O)N(CCc1ccccc1)N=O	x	0%	-4%	x	-7%	11%
O=C(Nc1ccccc1)c1ccc2snnc2c1	-5	-1%	-2%	-14	-2%	u
COC(=O)c1[nH]c2ccc(C)cc2c1NC(=O)C(C)N1CCN(C2CCCCC2)CC1 (configuration not stated)	-44	-2%	8%	u	11%	-11%
COc1ccc(/C=N/Nc2nc(NCc3ccco3)nc(Nc3ccc(OC)cc3)n2)cc1	-4	-9%	13%	-93*	i	-24%
Cc1ccc(CNC(=O)CCc2c(C)nc3c(c(C)nn3-c3ccc(C)cc3)c2C)cc1	-13	-1%	-8%	-11	-7%	-8%
CCCCN(Cc1ccco1)S(=O)(=O)c1csc(C(N)=O)c1	-159*	-3%	-10%	-182*	-7%	-7%
CO/N=C/c1cccn1-c1nccc(OC)c1C#N	-196*	-13%	-2%	-190*	-2%	7%
CCN(CC(=O)Nc1c(F)cccc1F)C(=O)c1cc(C)nc2ccccc12	-72*	0%	1%	5	3%	3%
COc1ccccc1NC(=O)NCCCN1CCN(c2ccc(F)cc2)CC1	x	-8%	1%	x	i	-17%
Cc1ccc(C(=O)O)cc1-c1ccc(C=C2C(=O)c3ccccc3C2=O)o1	4	u	86%	18	u	u
CN1CCOc2cc(S(=O)(=O)N3CCN(c4nc(-c5cccs5)nc5ccccc45)CC3)ccc21	x	x	-4%	x	x	-3%
O=C(Cn1nnc2c(cnn2-c2ccc(F)cc2)c1=O)Nc1ccccc1C(F)(F)F	13	13µM*	0%	12	-3%	-8%
CCOc1ccc(CN(C)CC(O)COC(c2ccc(OC)cc2)c2ccc(OC)cc2)cc1 (configuration not stated)	-85*	-1%	-4%	-93*	-7%	-15%
CC(C)c1noc(-c2ccccc2OCC(=O)Nc2cccc([N+](=O)[O-])c2)n1	x	-2%	1%	x	-4%	-5%
